According to PubChem BioAssay (NCATS):
Inconclusive results are not listed. A number with no mark means an inactive call. The source made the active and inactive calls. Calls follow the shape of the dose curve; as a rule, active = well fitted inhibition curve with a large enough effect; inconclusive = small, poorly fitted or top-dose-only effect; inactive = flat fitted curve, though single readings scatter. Where a SMILES comes first, the peptide text is derived from it. Bridges are numbered along the chain shown (N, C = ends). [ ]: non-standard residue; d: D form. Orn = NCCC[C@H](N)C(=O)O; Mpa = O=C(O)CCS

Experiment: P-glycoprotein substrates identified in KB-8-5-11 adenocarcinoma cell line, qHTS therapeutic library screen (AID 1346987); also: nearly all actives have a fitted effect of over 65% in size
Settings: KB-8-5-11 (P-gp overexpressing) viability, CellTiter-Glo, 72 h; series mostly up to 44.5 µM; activity change, negative = cytotoxicity: at the top concentration
Outline: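 Luminescence from CellTiter-Glo, read 5 min after addition, quantified survival of KB-8-5-11 (P-gp-overexpressing) cells exposed to compounds for 72 h. AC50 was derived from concentration-response curves.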
% is scaled to controls: 0 for no effect and ±100 for the full control effect; potency is read from the fitted curve at half-maximal effect.

Structure (SMILES)	activity change, negative = cytotoxicity	Potency	outcome
O=C(Nc1ccccc1C(=O)Nc1ccc(CCO)cc1)c1ccc([N+](=O)[O-])cc1	-19.4%		
C=C1/C(=C/C=C2\CCC[C@]3(C)[C@@H]([C@@H](C)OCCC(O)(CC)CC)CC[C@@H]23)C[C@@H](O)C[C@@H]1O	-17.5%		
C1CNCCN1	7.53%		
CNc1cc2[nH]c(=O)n(-c3ccc(NC(=O)NS(=O)(=O)c4ccc(Cl)s4)cc3)c(=O)c2cc1F	4.6%		
CC1(C)S[C@@H]2[C@H](NC(=O)C(C(=O)Oc3ccc4c(c3)CCC4)c3ccccc3)C(=O)N2[C@H]1C(=O)O (stereo not given in full)	9.54%		
OCC(O)COc1ccc(Cl)cc1 (stereo not given)	10.7%		
C/C(=C(\CCOC(=O)c1ccccc1)SS/C(CCOC(=O)c1ccccc1)=C(/C)N(C=O)Cc1cnc(C)nc1N)N(C=O)Cc1cnc(C)nc1N	-1.98%		
O=C1NC(=O)C(c2cnc3ccccn23)=C1c1cn2c3c(cc(F)cc13)CN(C(=O)N1CCCCC1)CC2		16.4 µM (active)	
CC(C)CCNc1ncccc1C(=O)N1CCN(Cc2ccccc2)CC1	-22.2%		
O=S(=O)(O)Oc1ccc(C(c2ccc(OS(=O)(=O)O)cc2)c2ccccn2)cc1	8.69%		
CC(C)(C)c1ccc(C(=O)Nc2cc(Cl)c(Br)cc2C(=O)O)cc1		10.3 µM (active)	
NC(=O)c1ccccc1Nc1ccnc(Nc2cccc(O)c2)n1		8.2 µM (active)	
CC(C)=CCC/C(C)=C/COCC1OC(n2ccc(=O)[nH]c2=O)C(O)C1O (stereo not given)			inactive
CCOc1ccc(C[C@H]2NC(=O)CCSSC[C@@H](C(=O)N3CCC[C@H]3C(=O)N[C@@H](CCCN)C(=O)NCC(N)=O)NC(=O)[C@H](CC(N)=O)NC(=O)[C@H]([C@@H](C)O)NC(=O)[C@H]([C@@H](C)CC)NC2=O)cc1 ([Mpa][dY](Et)ITNCP[Orn]G-NH2; disulfide 1-6)	4.4%		
Cc1ccc(C)c(NS(=O)(=O)c2cc(C(=O)Nc3ccccc3-c3ccccc3)ccc2C)c1		16.4 µM (active)	
C=C1C(=O)O[C@@H]2[C@H]1CC(=O)[C@H](C)[C@@](O)(C(=O)/C=C/C)[C@H]2OC(=O)C(C)CC (stereo not given in full)		5.7 µM (active)	
CC(=O)O[C@H]1[C@@]2(O)C[C@H](C)[C@H](OC(=O)c3ccccc3)[C@@H]2[C@@H](OC(=O)CO)[C@]2(OC(C)=O)C[C@H]3C(=O)C(C)(C)C[C@@H]3[C@@]1(C)[C@H]2OC(C)=O	-7.07% [at 17.3 µM]		
CC1(C)S[C@@H]2[C@H](NC(=O)[C@H](N)c3ccccc3)C(=O)N2[C@H]1C(=O)OCOC(=O)[C@@H]1N2C(=O)C[C@H]2S(=O)(=O)C1(C)C	2.88%		
CCCN(CC)C(CC)C(=O)Nc1c(C)cccc1C (stereo not given)	-3.33%		
CCC(CN)CC(C)CCNCC(O)CNCC(C)CC(CC)CN (stereo not given)	-0.731%		

Structure (SMILES)	activity change, negative = cytotoxicity	Potency	outcome
Fc1ccc(-c2cncc(CN3CCN(c4cccc5c4OCCO5)CC3)c2)cc1	-26.7%		
COC(C)(C)CCn1nc(Nc2c(C)cccc2C)c2cnc(Nc3ccc(OCCN4CCCC4)c(F)c3)nc21		20.6 µM (active)	
COC(CCc1ccc(O)cc1)CC(=O)CCc1ccc(O)cc1 (stereo not given)	-0.254%		
c1ccc(-c2cnn3cc(-c4ccc(OCCN5CCOCC5)cc4)cnc23)cc1		1.64 µM (active)	
CC[N+]1(C/C2=C/CCCCCC2)CCC(NC(=O)C2c3cc(Cl)ccc3Oc3ccc(Cl)cc32)CC1 (stereo not given)	-13.8%		
COc1cc(NC(=O)c2cc(C3CC3)on2)c(OC)cc1Cl	-4.84%		
Cn1ncc(Cl)c1-c1cc(C(=O)NC(CN)Cc2ccc(F)c(F)c2)oc1Cl (stereo not given)		14.6 µM (active)	
NCCCC[C@H](NC(=O)[C@@H]1CCCN1C(=O)[C@@H]1CSSC[C@H](NC(=O)CNC(=O)CNC(=O)CN)C(=O)N[C@@H](Cc2ccc(O)cc2)C(=O)N[C@@H](Cc2ccccc2)C(=O)N[C@@H](CCC(N)=O)C(=O)N[C@@H](CC(N)=O)C(=O)N1)C(=O)NCC(N)=O (H-GGGCYFQNCPKG-NH2; disulfide 4-9)	-10.6%		
Cn1c(SCC(=O)N2CCC[C@H]2C(=O)Nc2ccccc2-c2ccccc2)nc2ccccc21	-13.6%		
CCC(C)C(C(=O)OCC[N+](C)(CC)CC)c1ccccc1 (stereo not given)	-0.686%		
CC[C@H]1OC(=O)[C@H](C)[C@@H](O[C@H]2C[C@@](C)(OC)[C@@H](O)[C@H](C)O2)[C@H](C)[C@@H](O[C@H]2O[C@H](C)C[C@H](N(C)C)[C@H]2O)[C@](C)(O)C[C@@H](C)C(=O)[C@H](C)[C@@H](O)[C@]1(C)O			inactive [at 17.3 µM]
O=C(CCCN1CCC(n2c(=S)[nH]c3ccccc32)CC1)c1ccc(F)cc1		9.2 µM (active)	
CC1OC2OC(=O)C3(C)CC4C5(CO5)C5=CC(=O)OC(C)(C)C5=CC(=O)C4(C)C(C1=O)C23 (stereo not given)	-0.67% [at 17.3 µM]		
CC(C)C[C@@H](N)C(=O)N[C@H]1C(=O)N[C@@H](CC(N)=O)C(=O)N[C@H]2C(=O)N[C@H]3C(=O)N[C@H](C(=O)N[C@H](C(=O)O)c4cc(O)cc(O)c4-c4cc3ccc4O)[C@H](O)c3ccc(c(Cl)c3)Oc3cc2cc(c3O[C@@H]2O[C@H](CO)[C@@H](O)[C@H](O)[C@H]2O[C@H]2C[C@](C)(N)[C@H](O)[C@H](C)O2)Oc2ccc(cc2Cl)[C@H]1O			inactive [at 17.3 µM]
CC#CCC(C)[C@H](O)/C=C/[C@@H]1[C@H]2C/C(=C/CCCC(=O)O)C[C@H]2C[C@H]1O (stereo not given in full)	2.85%		
COc1cc2c(cc1O)C1(Cc3ccc4c(c3C1O)OCO4)[N+](C)([O-])CC2 (stereo not given)			inactive
CCC(C)CC(=O)OC1C(=O)C(CO)=CC(O)C1C(C)C (stereo not given)		7.31 µM (active)	
CCOC(=O)N1c2ccc(C(F)(F)F)cc2C(N(Cc2cc(C(F)(F)F)cc(C(F)(F)F)c2)C(=O)OC)CC1CC (stereo not given)	-7.27%		
CCC(=O)OCC(=O)[C@@]1(OC(=O)CC)[C@H](C)C[C@H]2[C@@H]3CCC4=CC(=O)C=C[C@]4(C)[C@@]3(F)[C@@H](O)C[C@@]21C	-1.86%		
C=CC(C)(C)c1[nH]c2ccccc2c1C[C@@H]1NC(=O)[C@H](C)NC1=O	-5.67%		
